The structures appear in SMILES notation. Values joined by “and” are separate entries in the source; they are usually repeats but may differ in a detail not shown here. Equal values may be shown once. Inconclusive results are not listed. A structure can be active in one record and inactive in another. Active and inactive are the calls of the source. Unless noted, calls follow the shape of the dose curve; as a rule, active = well fitted curve in the direction sought with a large enough effect; inconclusive = small, poorly fitted or top-dose-only effect, or another doubt; inactive = no such curve, though single readings can be large; an effect the other way counts as inactive or inconclusive.

In test [1] the test system is Zika virus NS2B-NS3 protease. Kind of test: Primary screen GU AMC qHTS for Zika virus inhibitors (AID 1347154).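 Also: 0% = no-inhibitor control and -100% = no-enzyme control; nearly all actives have a fitted effect of over 70% in size.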 In a few lines:
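Fluorogenic AMC-substrate cleavage by noncovalent NS2B-NS3 protease complex (25 nM, pH 8.0 Tris buffer with Tween 20) followed for 15 minutes at room temperature (~20% conversion). Percent inhibition from ex340/em450 signal change, fitted by 4-parameter Hill equation.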

Test [2] is described as follows: Primary qHTS for small molecule stabilizers of the endoplasmic reticulum resident proteome: Secreted ER Calcium Modulated Protein (SERCaMP) assay (AID 1508630). Also: % is scaled to controls: 0 for no effect and ±100 for the full control effect. In a few lines: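 GLuc-SERCaMP-expressing SH-SY5Y cells, pretreated 16 h with compound, are challenged with thapsigargin to empty ER calcium stores; after 4 h, coelenterazine is added directly to the medium and luminescence is imaged.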

Test [3] is described as follows: AP1 Signaling Pathway (AID 357; active = well fitted curve in either direction with a large enough effect, not every such curve was filed as active;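 also: ME-180 reporter cells stimulated with EGF at its EC50 level; % is scaled to controls: 0 for no effect and ±100 for the full control effect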). The following applies: ME-180 AP-1-bla reporter, EGF-induced, beta-lactamase ratio, 5 h. In a few lines: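 AP-1-bla ME-180 cells, Opti-MEM + 0.5% dialyzed FBS, plated overnight 37 °C. Cpd titration + EC50 EGF, 5 h 37 °C. CCF4 2.5 h RT; ex 405, em 460/530 ratio → %activity, AC50.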
The target of test [4] is Cytochrome P450 1A2 (Homo sapiens) (UniProt P05177). Kind of test: p450-cyp1a2 (AID 410; calls by dose curve; also: potency is read from the fitted curve at half-maximal effect;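 as to activity change, negative = inhibition: -100% = full effect of reference inhibitor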). The method in brief:
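Luminescent readout of luciferin formed from Luciferin-ME by human CYP1A2; data normalized against complete inhibition by 57 uM furafylline. Enzyme 20nM, substrate 100uM at Km, 100mM KPO4 buffer, 60 min reaction at room temperature.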

Test [5] can be described thus: NFAT Signaling Pathway (AID 444; active = well fitted curve in either direction with a large enough effect, not every such curve was filed as active;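 also: carbachol stimulus at about its EC50 of 1 µM final; % is scaled to controls: 0 for no effect and ±100 for the full control effect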). The following applies: Jurkat NFAT-bla M1, carbachol, beta-lactamase ratio, 5 h; at 38 µM (top of the series). In a few lines:
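Read-out: CCF4 FRET ratio (460 nm/530 nm) after 1 h RT dye loading, used for %activity and AC50 from titration series. Cells: Jurkat NFAT-β-lactamase/M1 line, treated with compound plus 1 uM carbachol for 5 h, 37 °C.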

A short description of test [6]: Stat Signaling Pathway (AID 446; active = well fitted curve in either direction with a large enough effect, not every such curve was filed as active;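 also: ME-180 cervical cancer cells given 40 pM IL-6 alongside compound; SIE-controlled beta-lactamase reporter measured as 460/530 nm FRET emission ratio; % is scaled to controls: 0 for no effect and ±100 for the full control effect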). The following applies: ME-180 SIE beta-lactamase reporter, IL-6 stimulated, 5 h. The method in brief: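 Screening format detects activators and inhibitors alike: ME-180 SIE-bla cells stimulated at 40 pM IL-6 for 5 hrs with compound, then dual-emission beta-lactamase read at 405 nm excitation.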
Test [7] has as its target Glucocorticoid receptor (Homo sapiens) (UniProt P04150). Put plainly: GR-GFP Redistribution (AID 450;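 active = compounds whose dose series gives a full or clear partial fitted curve of increased nuclear translocation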; also: potency is read from the fitted curve at half-maximal effect). The following applies: U2OS GR-GFP nuclear translocation, laser cytometry, 2 h.
Test [8] has the same target. Kind of test: GR-EFC Redistribution (AID 451; calls by dose curve; also: potency is read from the fitted curve at half-maximal effect). The following applies: CHO-K1 GR-EFC translocation, beta-gal luminescence, 2 h. The method in brief: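 Translocation of GR-ED fusion to nuclear EA restores b-gal, read by luminescence after 1 h room-temperature detection. Engineered CHO-K1 biosensor cells, 1,000/well, exposed 2 h at 37 C to titrations up to 46 uM final.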

In test [9] the target is Mitogen-activated protein kinase 10 (Mus musculus) (UniProt Q61831). Kind of test: JNK3 AlphaScreen Assay (AID 530; active = well fitted curve in either direction with a large enough effect, not every such curve was filed as active). The method in brief: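 Compound titrations were preincubated 15 minutes at room temperature with substrate, antibody and pre-activated JNK3-containing HepG2 lysate. Reactions were started with 10 uM ATP and stopped with EDTA-containing bead buffer for AlphaScreen detection.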

Test [10] has as its target 3',5'-cyclic-AMP phosphodiesterase 4B (Homo sapiens) (UniProt Q07343). Put plainly: qHTS Assay for Inhibitors of PDE-IV (AID 607; active = well fitted activation curve with a large enough effect in the main read-out, with a control signal flat, not every such curve was filed as active; also: % of control where 0% means no effect). The method in brief:
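The readout is membrane depolarisation from a cAMP-sensing CNG channel, detected with a potential dye at ex 535/em 590. Cells were HEK293-derived (endogenous PDE-IV) at 1000 cells/well, titrated up to 22.9 uM final.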

The target of test [11] is Pyruvate kinase (Leishmania mexicana) (UniProt Q27686). Put plainly: qHTS Validation Assay for Inhibitors of Leishmania Mexicana Pyruvate Kinase (AID 945).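 Also: 0% = DMSO only neutral control wells.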 In a few lines: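 qHTS eight-point titrations against 0.2 nM LmPYK (E451W) in imidazole buffer pH 7.2 with 0.5 mM PEP, 0.1 mM ADP; 1 h, room temperature. Readout: PKLight luminescence, normalized to neutral DMSO wells.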
Sequence of Pyruvate kinase (Leishmania mexicana) (Q27686 2-499 E452W): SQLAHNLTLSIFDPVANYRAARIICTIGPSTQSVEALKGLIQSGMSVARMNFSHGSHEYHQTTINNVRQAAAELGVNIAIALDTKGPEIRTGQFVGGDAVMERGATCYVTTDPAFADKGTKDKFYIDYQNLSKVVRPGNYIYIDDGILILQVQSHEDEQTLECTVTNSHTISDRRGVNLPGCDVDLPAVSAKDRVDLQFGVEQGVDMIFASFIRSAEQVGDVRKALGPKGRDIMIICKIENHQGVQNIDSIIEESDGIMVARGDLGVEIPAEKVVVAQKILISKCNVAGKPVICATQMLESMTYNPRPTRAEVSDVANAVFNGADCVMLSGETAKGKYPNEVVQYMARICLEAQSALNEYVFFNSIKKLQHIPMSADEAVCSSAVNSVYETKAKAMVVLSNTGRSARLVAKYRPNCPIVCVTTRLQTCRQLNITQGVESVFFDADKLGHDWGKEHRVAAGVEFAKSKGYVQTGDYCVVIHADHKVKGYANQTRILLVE

Test [12] addresses Pyruvate kinase PKM (Homo sapiens) (UniProt P14618). Kind of test: qHTS Assay for Activators of Human Muscle Pyruvate Kinase (AID 954; active = well fitted curve in the direction sought with a large enough effect, not every such curve was filed as active;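 also: 0% = uninhibited enzyme and -100% = no enzyme or full thiadiazolimine inhibition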). The method in brief:
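Reaction: 0.1 nM purified PKM2 with 0.5 mM phosphoenolpyruvate and 0.1 mM ADP, room temperature, 1 h. Readout: luciferase-based ATP luminescence after stop reagent. Activators judged against a 0.3 nM enzyme column.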

Test [13] has as its target alpha-glucosidase (Oryza sativa, rice) (UniProt Q653V4). Kind of test: Counterscreen for Glucocerebrosidase Inhibitors: qHTS Assay for Rice alpha-Glucosidase at pH 5.0 (AID 997).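 Also: 0% = full activity with enzyme and -100% = basal without enzyme.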 In a few lines: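 Rice alpha-glucosidase (4 nM final) with 400 uM 4-methylumbelliferyl-alpha-D-glucopyranoside in citrate buffer pH 5.0, 20 min at room temperature, stopped at pH 10; fluorescence 365/440 nm, compounds 0.7 nM–77 uM, AC50 from Hill fits.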

The target in test [14] is DNA dC->dU-editing enzyme APOBEC-3G (Homo sapiens) (UniProt Q9HC16). Kind of test: qHTS for inhibitors of Vif-A3G interactions: Validation (AID 588379). Also: 0% is about no effect. The method in brief: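 HeLa cells stably expressing Vif and A3G-eYFP, 700 cells/well, incubated overnight at 37 deg C, then exposed to compound overnight at 37 deg C. Inhibition of Vif-mediated degradation read as increased yellow fluorescence (Ex 488/Em 500-530) by laser-scanning cytometry.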
Sequence of DNA dC->dU-editing enzyme APOBEC-3G (Homo sapiens) (Q9HC16 whole entry, looked up): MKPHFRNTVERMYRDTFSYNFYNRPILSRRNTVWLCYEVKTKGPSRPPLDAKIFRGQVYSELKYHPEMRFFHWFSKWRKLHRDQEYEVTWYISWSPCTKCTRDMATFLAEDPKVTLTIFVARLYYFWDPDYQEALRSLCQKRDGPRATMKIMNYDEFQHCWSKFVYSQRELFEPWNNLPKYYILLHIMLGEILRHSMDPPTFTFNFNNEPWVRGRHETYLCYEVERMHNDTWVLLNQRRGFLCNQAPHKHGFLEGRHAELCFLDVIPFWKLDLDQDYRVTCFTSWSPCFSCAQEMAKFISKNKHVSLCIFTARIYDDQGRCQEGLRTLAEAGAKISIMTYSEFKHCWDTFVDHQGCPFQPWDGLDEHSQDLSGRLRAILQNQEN

Test [15] concerns the target Cytochrome P450 3A4 (Homo sapiens) (UniProt P08684). Put plainly: qHTS Assay for Activators of Cytochrome P450 3A4 (AID 885). Also: nearly all actives have a fitted effect of over 65% in size. The method in brief: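 Steps: enzyme/substrate mix dispensed; compound added, 10 min RT; NADPH regeneration solution added, 60 min RT; luciferin detection buffer stops reaction; 20 min later luminescence measured.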
Test [16] concerns the target Cytochrome P450 2D6 (Homo sapiens) (UniProt P10635). Put plainly: qHTS Assay for Inhibitors and Substrates of Cytochrome P450 2D6 (AID 891).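 Also: luciferin methyl ether substrate demethylated by CYP2D6 with NADPH regeneration; % is scaled to controls: 0 for no effect and ±100 for the full control effect; nearly all actives have a fitted effect of over 60% in size.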 In a few lines:
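Human CYP2D6 (5 nM) with 30 uM Luciferin-ME EGE (at Km) in 100 mM KPO4, compound preincubated 10 min, then NADPH regeneration system for 60 min at room temperature. Luciferin read by luminescence; normalized to 1.43 uM quinidine.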

Test [17] deals with Cytochrome P450 2C19 (Homo sapiens) (UniProt P33261). Kind of test: qHTS Assay for Inhibitors and Substrates of Cytochrome P450 2C19 (AID 899). Also: % is scaled to controls: 0 for no effect and ±100 for the full control effect; nearly all actives have a fitted effect of over 60% in size. The method in brief:
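Reactions contain 5nM enzyme, 10uM Luciferin-H EGE (KM) and 50mM KPO4; compound preincubates 10 min at 37C, NADPH regeneration starts turnover for 60 min. Luminescence after detection reagent gives activity.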

For test [18], the target named is Ubiquitin carboxyl-terminal hydrolase 1 (Homo sapiens) (UniProt O94782). Put plainly: Inhibitors of USP1/UAF1: Pilot qHTS (AID 504865).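 Also: rhodamine fluorescence freed from ubiquitin-rhodamine substrate followed over time; top concentration of the series differs between compounds; % is scaled to controls: 0 for no effect and ±100 for the full control effect; nearly all actives have a fitted effect of over 35% in size.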 In a few lines:
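Deubiquitinase activity followed as kinetic rhodamine fluorescence release from 150 nM Ub-Rho. 1 nM USP1/UAF1 with compound, after 15 min room-temperature preincubation, in HEPES pH 7.8 buffer containing TCEP, EDTA, BSA and Tween-20.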

Sequence of Glucocorticoid receptor (Homo sapiens) (P04150 whole entry, looked up, the tested form may be a part): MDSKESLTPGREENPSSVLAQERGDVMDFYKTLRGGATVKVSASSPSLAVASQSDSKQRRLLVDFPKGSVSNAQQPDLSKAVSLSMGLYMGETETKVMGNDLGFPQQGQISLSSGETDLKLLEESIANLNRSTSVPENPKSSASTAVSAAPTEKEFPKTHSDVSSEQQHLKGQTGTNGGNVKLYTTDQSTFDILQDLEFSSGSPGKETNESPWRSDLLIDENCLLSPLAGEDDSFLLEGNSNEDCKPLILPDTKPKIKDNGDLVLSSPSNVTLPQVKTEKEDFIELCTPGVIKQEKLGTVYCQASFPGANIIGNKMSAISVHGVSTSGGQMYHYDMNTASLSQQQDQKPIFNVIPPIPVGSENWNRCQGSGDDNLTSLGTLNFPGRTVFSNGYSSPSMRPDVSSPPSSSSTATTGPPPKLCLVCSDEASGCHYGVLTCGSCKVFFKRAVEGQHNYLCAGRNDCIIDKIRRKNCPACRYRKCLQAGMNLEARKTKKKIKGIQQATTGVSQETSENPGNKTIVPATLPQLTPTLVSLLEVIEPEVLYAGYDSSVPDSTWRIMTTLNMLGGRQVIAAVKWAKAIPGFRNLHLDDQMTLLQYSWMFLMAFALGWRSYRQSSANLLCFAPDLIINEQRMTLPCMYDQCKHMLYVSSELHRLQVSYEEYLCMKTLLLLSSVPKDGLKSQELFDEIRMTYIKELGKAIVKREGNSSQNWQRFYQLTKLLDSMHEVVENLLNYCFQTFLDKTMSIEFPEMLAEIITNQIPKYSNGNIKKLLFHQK
Sequence of 3',5'-cyclic-AMP phosphodiesterase 4B (Homo sapiens) (Q07343 whole entry, looked up): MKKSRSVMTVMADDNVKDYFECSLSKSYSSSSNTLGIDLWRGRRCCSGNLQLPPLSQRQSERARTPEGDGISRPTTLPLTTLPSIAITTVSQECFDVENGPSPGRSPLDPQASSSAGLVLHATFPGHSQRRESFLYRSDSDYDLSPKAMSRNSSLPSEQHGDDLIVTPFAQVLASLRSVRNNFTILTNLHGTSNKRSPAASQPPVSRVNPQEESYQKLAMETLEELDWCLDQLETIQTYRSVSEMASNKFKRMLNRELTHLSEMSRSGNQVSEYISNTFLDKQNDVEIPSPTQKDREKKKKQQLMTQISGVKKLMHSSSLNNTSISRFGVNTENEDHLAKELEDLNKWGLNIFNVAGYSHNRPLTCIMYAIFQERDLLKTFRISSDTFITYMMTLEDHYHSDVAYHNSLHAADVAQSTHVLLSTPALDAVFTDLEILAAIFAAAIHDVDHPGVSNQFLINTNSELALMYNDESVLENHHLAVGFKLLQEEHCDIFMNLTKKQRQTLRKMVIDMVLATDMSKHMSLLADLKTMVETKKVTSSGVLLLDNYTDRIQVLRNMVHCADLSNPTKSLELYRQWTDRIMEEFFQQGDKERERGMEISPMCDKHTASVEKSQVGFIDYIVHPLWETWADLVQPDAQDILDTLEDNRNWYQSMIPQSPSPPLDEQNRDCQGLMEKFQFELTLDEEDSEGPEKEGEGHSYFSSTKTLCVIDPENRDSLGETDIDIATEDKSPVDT
Sequence of Cytochrome P450 1A2 (Homo sapiens) (P05177 whole entry, looked up): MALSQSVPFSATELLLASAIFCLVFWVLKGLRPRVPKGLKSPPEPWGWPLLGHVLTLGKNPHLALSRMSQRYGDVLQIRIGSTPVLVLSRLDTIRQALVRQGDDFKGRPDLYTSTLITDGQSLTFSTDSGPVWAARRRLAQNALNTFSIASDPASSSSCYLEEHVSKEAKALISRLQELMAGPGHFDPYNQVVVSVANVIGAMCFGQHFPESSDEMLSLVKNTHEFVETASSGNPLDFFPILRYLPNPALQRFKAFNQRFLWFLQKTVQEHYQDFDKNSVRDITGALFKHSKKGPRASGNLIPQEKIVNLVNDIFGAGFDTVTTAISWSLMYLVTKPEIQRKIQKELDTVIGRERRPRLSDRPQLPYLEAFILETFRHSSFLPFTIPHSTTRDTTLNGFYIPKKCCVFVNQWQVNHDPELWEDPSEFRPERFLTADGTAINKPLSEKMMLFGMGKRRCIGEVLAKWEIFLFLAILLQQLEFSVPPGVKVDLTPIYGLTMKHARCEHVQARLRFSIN
Sequence of Ubiquitin carboxyl-terminal hydrolase 1 (Homo sapiens) (O94782 whole entry, looked up): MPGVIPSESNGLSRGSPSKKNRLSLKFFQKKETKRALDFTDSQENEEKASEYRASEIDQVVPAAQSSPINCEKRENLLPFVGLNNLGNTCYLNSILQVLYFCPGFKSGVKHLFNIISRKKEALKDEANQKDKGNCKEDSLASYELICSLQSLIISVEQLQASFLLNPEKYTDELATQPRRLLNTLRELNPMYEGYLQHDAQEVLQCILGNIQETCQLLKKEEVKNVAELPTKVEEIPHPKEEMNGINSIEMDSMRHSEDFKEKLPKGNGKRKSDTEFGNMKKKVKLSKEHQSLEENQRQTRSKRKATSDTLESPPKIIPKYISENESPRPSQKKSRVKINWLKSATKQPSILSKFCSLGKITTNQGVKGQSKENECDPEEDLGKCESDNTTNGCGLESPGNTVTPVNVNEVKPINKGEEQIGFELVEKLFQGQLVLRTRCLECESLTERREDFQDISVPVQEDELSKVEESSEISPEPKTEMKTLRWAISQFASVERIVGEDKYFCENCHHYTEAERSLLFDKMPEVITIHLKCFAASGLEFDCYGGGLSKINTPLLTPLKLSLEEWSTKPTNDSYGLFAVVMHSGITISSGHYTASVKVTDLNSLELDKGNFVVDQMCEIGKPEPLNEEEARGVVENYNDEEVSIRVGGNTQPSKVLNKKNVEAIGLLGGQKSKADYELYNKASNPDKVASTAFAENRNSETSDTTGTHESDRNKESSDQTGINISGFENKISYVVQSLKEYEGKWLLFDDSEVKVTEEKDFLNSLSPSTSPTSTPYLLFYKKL
Sequence of Pyruvate kinase PKM (Homo sapiens) (P14618 whole entry, looked up): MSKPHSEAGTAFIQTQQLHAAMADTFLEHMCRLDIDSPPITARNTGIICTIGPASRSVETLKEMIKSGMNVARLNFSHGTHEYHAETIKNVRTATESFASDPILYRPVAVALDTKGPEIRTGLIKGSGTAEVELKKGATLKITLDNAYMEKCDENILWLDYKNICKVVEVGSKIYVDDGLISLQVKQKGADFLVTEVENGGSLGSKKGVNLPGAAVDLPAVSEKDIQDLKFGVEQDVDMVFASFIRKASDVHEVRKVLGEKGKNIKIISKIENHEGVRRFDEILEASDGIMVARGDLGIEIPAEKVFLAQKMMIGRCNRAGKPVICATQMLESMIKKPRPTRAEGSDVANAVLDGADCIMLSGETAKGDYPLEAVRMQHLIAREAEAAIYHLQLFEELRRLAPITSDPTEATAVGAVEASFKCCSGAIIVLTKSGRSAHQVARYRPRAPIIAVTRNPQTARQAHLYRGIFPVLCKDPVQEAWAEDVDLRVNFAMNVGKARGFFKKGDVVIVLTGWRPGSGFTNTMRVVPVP
Sequence of Cytochrome P450 2D6 (Homo sapiens) (P10635 whole entry, looked up): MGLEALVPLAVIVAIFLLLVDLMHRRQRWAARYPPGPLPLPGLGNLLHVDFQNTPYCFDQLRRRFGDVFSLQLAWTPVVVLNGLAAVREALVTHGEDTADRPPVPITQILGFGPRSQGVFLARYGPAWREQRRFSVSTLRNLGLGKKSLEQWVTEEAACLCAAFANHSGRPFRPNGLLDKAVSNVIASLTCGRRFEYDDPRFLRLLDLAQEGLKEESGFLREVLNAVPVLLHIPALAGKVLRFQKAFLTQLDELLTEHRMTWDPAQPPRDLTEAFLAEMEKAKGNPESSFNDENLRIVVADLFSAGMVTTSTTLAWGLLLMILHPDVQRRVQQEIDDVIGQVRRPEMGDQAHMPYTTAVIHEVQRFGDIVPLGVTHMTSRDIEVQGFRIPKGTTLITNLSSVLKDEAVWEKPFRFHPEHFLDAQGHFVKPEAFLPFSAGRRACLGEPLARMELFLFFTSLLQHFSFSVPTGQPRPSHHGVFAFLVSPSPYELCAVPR

Consider `N[C@H](Cc1ccccc1)C(=O)O`, for which the Potency entry in [1] and in test [2] was “inactive” each time.

As for `C[C@@H]1CCN=C(N)S1`, the activity change, negative = inhibition was 12.9% (inactive) in test [3] (at 38 µM (top of the series)) and 2.83% (inactive) in [5]. The Potency result in test [4] is “inactive and 39.8 µM (active)”; in test [7] it was > 46 µM (inactive); in [8] it was > 46 µM (inactive). Moreover, in test [6] (at 38 µM (top of the series)), the activity, negative = inhibition was 9.1% (inactive). The Potency entry in test [9], in test [10], in test [11], in test [14], in [1] and in [2] was “inactive” throughout. The outcome in test [12] and in [13] was inactive.

In the case of `CC/C=C\C/C=C\C/C=C\C/C=C\C/C=C\CCCCCC(=O)O`, the results for the activity change, negative = inhibition in [1] and in test [2] were -1.57% [at 6.83 µM] (inactive) and -17.3% [at 3.88 µM] (inactive), respectively.

`CCCCC[C@H](O)/C=C/C1=C(CCCCCCC(=O)O)C(=O)CC1`: the results for the activity change, negative = inhibition in test [3] (at 17.2 µM (top of the series)), in [1] and in test [2] were -2.06% (inactive), 14% [at 6.83 µM] (inactive) and -5.34% [at 3.88 µM] (inactive), respectively. Moreover, the activity, negative = inhibition in [6] (at 17.2 µM (top of the series)) was 0.776% (inactive). In addition, the Potency in test [7] is > 20.6 µM (inactive).

In the case of `COc1ccc2[nH]c(C(=O)c3ccccc3)cc2c1`, the results for the Potency in [4], in [7] and in test [8] were 0.1 µM (active), > 46 µM (inactive) and > 46 µM (inactive), respectively. Also, the Potency result in test [1] and in [2] was “inactive” throughout.

Take `N[C@H](Cc1ccc(Cl)cc1)C(=O)O`: the activity change, negative = inhibition in test [3] (at 38 µM (top of the series)) is 25.5% (inactive); in test [5], 7.18% (inactive). Besides, the figures for the Potency in test [4], in test [7] and in [8] were 31.6 µM (active), > 46 µM (inactive) and > 46 µM (inactive), respectively. For the same molecule, the activity, negative = inhibition in [6] (at 38 µM (top of the series)) is -4.9% (inactive). Besides, the Potency result in [9], in test [10], in test [15], in [16], in test [17] and in [11] was “inactive” each time. Also, the Potency entry in test [14], in test [1] and in [2] was “inactive” throughout. In addition, the molecule was classed as inactive in test [12] and in test [13].

For `O=C(NCCN1CCCCC1)c1ccc(I)cc1`, the Potency in [4] was 25.1 µM (active); in [7] it was > 46 µM (inactive); in test [8] it was > 46 µM (inactive). For the same molecule, the Potency result in test [9], in test [10], in [18], in test [14], in [1] and in test [2] was “inactive” in each case.

Regarding `c1ccc2cc(C3=NCCN3)ncc2c1`, the Potency in test [4] is 0.501 µM (active); in [7], > 46 µM (inactive); in test [8] it was > 46 µM (inactive). For the same molecule, the Potency result in [9], in test [10], in [18], in test [14], in test [1] and in [2] was “inactive” in each case.

Consider `CC(C)[C@@H]1C(=O)N(S(C)(=O)=O)[C@H]2CCN(C(=O)/C=C\CN3CCCCC3)[C@@H]12`, for which the Potency entry in test [4], in test [9], in [10], in [18], in [14] and in test [1] was “inactive” throughout. Besides, the Potency entry in [2] was “inactive”. The Potency in test [7] and in [8] was > 46 µM (inactive) throughout.

In the case of `CCCCCCCCCCCCCCCC(=O)N[C@H](CN1CCOCC1)[C@H](O)c1ccccc1`, the activity change, negative = inhibition was 6.98% [at 6.83 µM] (inactive) in test [1] and 2.84% [at 3.88 µM] (inactive) in test [2].

In the case of `CCn1c(=O)[nH]c2ccccc21`, the Potency was 31.6 µM (active) in test [4], > 46 µM (inactive) in test [7] and > 46 µM (inactive) in [8]. For the same molecule, the Potency entry in [9], in test [10], in [18], in [14], in test [1] and in test [2] was “inactive” each time.

For the origin of these results see PubChem BioAssay (NCATS).
